Unmarked numbers belong to inactive results. Active and inactive are the calls of the source. The call rests on the fitted dose curve; in most records, active means well fitted activation curve with a large enough effect; inconclusive means small, poorly fitted or top-dose-only effect; inactive means no such curve, though single readings can be large or run the other way.

We go through 40 compounds from PubChem BioAssay AID493185 (National Center for Advancing Translational Sciences (NCATS), 2011).
Potency means the concentration at half of the fitted maximal effect.

The nature of this assay: Counterscreen for Identifying a Potential Treatment of Ataxia-Telangiectasia: Hit Validation. On activation: 0% is about no effect. Particulars: cell-free AlphaLISA/AlphaScreen artifact counterscreen, PBS only, no cells; series mostly up to 76.9 µM; activation: at the top concentration. An outline of the steps: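 Without cells, compounds at up to 76.7 uM final were combined with premixed anti-pKAP1/anti-KAP1 AlphaLISA bead reagents, protease inhibitors and lysis buffer; signal read after 6 hr at 25C to flag assay-platform artifacts.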
`O=C(Nc1ccccc1Oc1ccccc1)c1cccs1`: the “activation” value is 4.1%.
Still for that read-out and setting: to `COc1ccc(Oc2ncnc3c2oc2ccc(Br)cc23)cc1` belongs -9.23%.
On the same count and under the same terms, to `CCOC(=O)c1ccccc1NC(=O)c1ccc2nc[nH]c2c1` belongs -1.54%.
Take `CC(=O)c1sc2nc(C)c3c(c2c1N)CCCC3`: the Potency was 46.3 µM (active).
`COc1cccc(OC)c1C(=O)NC(=O)Nc1c(C)cccc1C`: the “activation” value was -29.3%.
The same measure, in the same setting: the figure for `O=S(=O)(C/C(=C/CO)S(=O)(=O)c1ccccc1)c1ccccc1` is -12.8%; for `COc1ccc(-c2nn(-c3ccccc3)cc2/C=C/C(=O)O)cc1[N+](=O)[O-]` it is -4.92%; for `CSc1nc2ccccc2nc1N(C)S(=O)(=O)c1ccc(C)cc1` it is 19.5%.
For the compound `CCc1ccc(C2c3[nH]c4ccccc4c3CCN2C(=O)c2cc[n+]([O-])cc2)cc1` (stereo not given), the “activation” value was 22.6%.
`CCN1C/C(=C/c2sccc2C)c2nc3ccccc3c(C(=O)O)c2C1`: the “activation” value was 0.769%.
Consider `Cc1ccc(NC(=O)Nc2cccnc2)cc1NC(=O)Nc1cccnc1`, for which the “activation” value was -10.5%.
Regarding `Cc1ccc(C)c(-c2csc(Nc3ncccn3)n2)c1`, the “activation” value was 0%.
`CC(C)c1ccc(C(C(=O)NC2CCCCC2)N(C(=O)c2ccccn2)c2cccnc2)cc1` (stereo not given): the “activation” value is -8.2%.
As for `Cc1cc(C)n2nc(C(=O)OCCOc3ccc(F)cc3)nc2n1`, the “activation” value was -13.1%.
Turning to `Cn1cc(S(=O)(=O)Nc2ccc(OC(F)(F)F)cc2)c(=O)n(C)c1=O`, the “activation” value is -11.5%.
Regarding `Cc1cc2nc3ccc(=[N+](C)C)cc-3sc2cc1N`, the Potency was 26 µM (active).
Turning to `O=C(O)CCC(=O)NN1C(=O)c2ccccc2NC1c1ccco1` (stereo not given), the “activation” value was -18%.
Still for that read-out and setting: to `CC1CCCC(C)N1C(=O)COC(=O)Cc1ccc(Cl)cc1` (stereo not given) belongs 6.01%; to `CCOc1ccc(C(=O)NC(=S)Nc2cccnc2)cc1[N+](=O)[O-]`, -6.15%; to `Cc1cccc(NC(=O)/C(C#N)=C/c2ccc(F)cc2)n1`, -13.1%.
The same measure, in the same setting: the figure for `CCOC(=O)N1CCN(c2nc(N(c3ccccc3)c3ccccc3)nc(-n3ccnc3)n2)CC1` is -3.76%; for `COc1ccc(-n2c(C)cc(=O)[nH]c2=O)cc1` it is 2.46%; for `COc1ccc(CCn2c(S)nc3ccccc3c2=O)cc1` it is -3.85%.
Same read-out and setting: to `CCCc1ccc(S(=O)(=O)Nc2ccc(C)c(NS(C)(=O)=O)c2)cc1` belongs -12%; to `COc1ccc(CCNC(=O)C2CCN(S(=O)(=O)c3ccc(OC)c(OC)c3)CC2)cc1OC`, 0.769%; to `CCOC(=O)c1c(CSc2ccsc2)n(C)c2cc(Br)c(O)c(CN(C)C)c12`, -23.8%.
For the compound `Cc1ccc2c(c1)sc(=NC(=O)C1CC1)n2C`, the “activation” value is 3.28%.
In the case of `CC1CC(C)CN(S(=O)(=O)c2ccc(C(=O)NCCCn3ccnc3)cc2)C1` (stereo not given), the “activation” value is -32.8%.
On to `C=CCOC(=O)C1=C[C@H](c2coc3ccccc3c2=O)C[C@H](OCc2ccc(CO)cc2)O1`, for which the “activation” value is -20.8%.
On to `Cc1cc2c(c(=O)o1)C(CCC1CCCCC1)C(C#N)=C(N)O2` (stereo not given), for which the “activation” value was -17.7%.
On the same count and under the same terms, the figure for `O=C(O)c1ccc(-c2nc3ccccc3s2)o1` is -3.01%; for `CCOC(=O)N1CCC(NC(=O)C2CCN(S(=O)(=O)c3cccc4cccnc34)CC2)CC1` it is -3.28%; for `O=C(O)CCCC(=O)N1N=C(c2ccccc2)CC1c1cccs1` (stereo not given) it is -21.8%.
Same read-out and setting: the figure for `O=C(Nc1cc(S(=O)(=O)N2CCOCC2)ccc1Cl)c1cc(=O)c2ccccc2o1` is 2.26%; for `CC(C)OP(=O)(OC(C)C)C(O)c1ccc(N(C)C)cc1` (stereo not given) it is -11.5%; for `Cc1ccc(-c2noc(CCC(=O)NC3CCN(Cc4ccccc4)CC3)n2)cc1` it is -3.28%.
For `COc1ccccc1C1CCN(C(=O)c2ccc(Cl)cc2)CC1`, the “activation” value was 5.38%.
On the same count and under the same terms, the figure for `CC(C)CN(CC(C)C)C(=O)c1cc2c(=O)n3ccccc3nc2s1` is 38.5%; for `O=C1/C(=C/c2ccc(N3CCOCC3)o2)SC(=Nc2ccccc2)N1CCc1c[nH]c2ccccc12` it is -13.1%.
In the case of `CCC(=O)Nc1ccc(S(=O)(=O)c2ccc(NC(=O)CC)cc2)cc1`, the “activation” value is 7.69%.
